# Data taken from PMC8384837, “Expanding the binding specificity for RNA recognition by a PUF domain”.
# Positions count from the first letter of the chain named.
# Key:
# Test in all cases: yeast three-hybrid, YBZ-1, SC-Leu-His + 0.5 mM 3-AT, 4 days
# Settings in all cases: tags: N-Gal4 AD-HA kept; label: inside an RPR1-promoter hybrid RNA with tandem MS2 sites; ssRNA
# [1] = target: T1, PUM1 PUF domain R6-FHR (Homo sapiens, UniProt Q14671 828-1176, N1043F;Y1044H;Q1047R)
# T1 sequence: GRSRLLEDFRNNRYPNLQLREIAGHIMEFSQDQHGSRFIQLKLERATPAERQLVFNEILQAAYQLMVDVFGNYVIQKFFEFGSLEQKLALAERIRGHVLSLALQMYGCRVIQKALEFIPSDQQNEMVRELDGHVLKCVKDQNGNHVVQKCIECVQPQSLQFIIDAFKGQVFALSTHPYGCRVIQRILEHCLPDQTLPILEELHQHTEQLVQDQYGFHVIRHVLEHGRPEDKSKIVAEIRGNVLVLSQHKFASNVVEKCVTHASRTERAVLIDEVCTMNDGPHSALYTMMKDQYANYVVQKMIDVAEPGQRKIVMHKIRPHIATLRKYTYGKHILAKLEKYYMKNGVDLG
# Summary of the method: (§1)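 Sequencing with Illumina followed PCR amplification of the repeat regions from transformants grown four days on SC-Leu (input) or SC-Leu-His + 0.5 mM 3-AT (selection). The transformants were strain YBZ-1 with a LexA–MS2 coat fusion and a HIS3 reporter, carrying Pumilio-1 PUF domain libraries and matching RNA elements. The interaction score is the log change in variant frequency from input to selection, computed in log2 with a pseudocount of 1 for absent variants.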
# [2] = target: T2, PUM1 PUF domain R6-LYM (Homo sapiens, UniProt Q14671 828-1176, N1043L;Q1047M)
# T2 sequence: T1 sequence with F216L, H217Y, R220M
# Summary of the method: as §1
# [3] = target: T3, PUM1 PUF domain R6-AFF (Homo sapiens, UniProt Q14671 828-1176, N1043A;Y1044F;Q1047F)
# T3 sequence: T1 sequence with F216A, H217F, R220F
# Summary of the method: as §1
# [4] = target: PUM1 PUF domain R8-NFR (Homo sapiens, UniProt Q14671 828-1176, Y1123F;Q1126R)
# Summary of the method: as §1
# [5] = target: PUM1 PUF domain R5-GRS (Homo sapiens, UniProt Q14671 828-1176, C1007G;Q1011S)
# Sequence of PUM1 PUF domain R5-GRS (Q14671 828-1176 C1007G/Q1011S): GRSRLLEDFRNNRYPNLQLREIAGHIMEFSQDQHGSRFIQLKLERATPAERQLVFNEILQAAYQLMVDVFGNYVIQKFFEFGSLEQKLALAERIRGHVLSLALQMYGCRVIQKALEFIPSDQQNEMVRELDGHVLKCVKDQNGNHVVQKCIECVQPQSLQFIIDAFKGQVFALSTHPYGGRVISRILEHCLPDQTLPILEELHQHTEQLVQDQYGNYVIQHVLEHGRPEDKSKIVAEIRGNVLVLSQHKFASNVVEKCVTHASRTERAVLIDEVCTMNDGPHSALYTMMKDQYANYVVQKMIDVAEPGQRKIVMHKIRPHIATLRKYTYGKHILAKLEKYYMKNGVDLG
# Summary of the method: as §1
# [6] = target: PUM1 PUF domain R5-PHR (Homo sapiens, UniProt Q14671 828-1176, C1007P;R1008H;Q1011R)
# Summary of the method: as §1
# [7] = target: PUM1 PUF domain R4-RMS (Homo sapiens, UniProt Q14671 828-1176, N971R;H972M;Q975S)
# Summary of the method: as §1
# [8] = target: T4, PUM1 PUF domain R6-SRQ (Homo sapiens, UniProt Q14671 828-1176, N1043S;Y1044R)
# T4 sequence: T1 sequence with F216S, H217R, R220Q
# Summary of the method: as §1
# [9] = target: T5, PUM1 PUF domain R6-QWL (Homo sapiens, UniProt Q14671 828-1176, N1043Q;Y1044W;Q1047L)
# T5 sequence: T1 sequence with F216Q, H217W, R220L
# Summary of the method: as §1
# [10] = target: PUM1 PUF domain R8-PWC (Homo sapiens, UniProt Q14671 828-1176, N1122P;Y1123W;Q1126C)
# Summary of the method: as §1
# [11] = target: PUM1 PUF domain R8-GWH (Homo sapiens, UniProt Q14671 828-1176, N1122G;Y1123W;Q1126H)
# Summary of the method: as §1
# [12] = target: PUM1 PUF domain R1-KWV (Homo sapiens, UniProt Q14671 828-1176, S863K;R864W;Q867V)
# Summary of the method: as §1
# [13] = target: PUM1 PUF domain R2-RKQ (Homo sapiens, UniProt Q14671 828-1176, N899R;Y900K)
# Summary of the method: as §1
# [14] = target: PUM1 PUF domain R5-WWQ (Homo sapiens, UniProt Q14671 828-1176, C1007W;R1008W)
# Summary of the method: as §1
# [15] = target: PUM1 PUF domain R5-EWD (Homo sapiens, UniProt Q14671 828-1176, C1007E;R1008W;Q1011D)
# Summary of the method: as §1
# [16] = target: PUM1 PUF domain R5-RQK (Homo sapiens, UniProt Q14671 828-1176, C1007R;R1008Q;Q1011K)
# Summary of the method: as §1
# [17] = target: PUM1 PUF domain R5-KQW (Homo sapiens, UniProt Q14671 828-1176, C1007K;R1008Q;Q1011W)
# Summary of the method: as §1
# [18] = target: PUM1 PUF domain R5-QAR (Homo sapiens, UniProt Q14671 828-1176, C1007Q;R1008A;Q1011R)
# Summary of the method: as §1
# [19] = target: PUM1 PUF domain R3-MRL (Homo sapiens, UniProt Q14671 828-1176, C935M;Q939L)
# Summary of the method: as §1
# [20] = target: PUM1 PUF domain R3-MRT (Homo sapiens, UniProt Q14671 828-1176, C935M;Q939T)
# Summary of the method: as §1
sequence,measurement,setting,value
GGCUAGAACUAGUGGAUCCCCCGGCGCCCGGCGGCUCGAGCCCGGGUAAGUGUAAAUAGUCUGCAUGCCGCCGGGCGCCAUGCCUGCAGGUCGACUCUAGAAAACAUG,binding signal,[1],3.45 log2 enrichment (interaction score)
same,binding signal,[2],5.36 log2 enrichment (interaction score)
same,binding signal,[3],5.23 log2 enrichment (interaction score)
same,binding signal,[4],3.8 log2 enrichment (interaction score)
same,binding signal,[5],3.71 log2 enrichment (interaction score)
same,binding signal,[6],2.42 log2 enrichment (interaction score)
same,binding signal,[7],4.65 log2 enrichment (interaction score)
GGCUAGAACUAGUGGAUCCCCCGGCGCCCGGCGGCUCGAGCCCGGGUAAGUGAAAAUAGUCUGCAUGCCGCCGGGCGCCAUGCCUGCAGGUCGACUCUAGAAAACAUG,binding signal,[8],3.17 log2 enrichment (interaction score)
same,binding signal,[9],4.43 log2 enrichment (interaction score)
GGCUAGAACUAGUGGAUCCCCCGGCGCCCGGCGGCUCGAGCCCGGGUAAGCGUAAAUAGUCUGCAUGCCGCCGGGCGCCAUGCCUGCAGGUCGACUCUAGAAAACAUG,binding signal,[10],2.98 log2 enrichment (interaction score)
same,binding signal,[4],3.71 log2 enrichment (interaction score)
same,binding signal,[11],3.5 log2 enrichment (interaction score)
GGCUAGAACUAGUGGAUCCCCCGGCGCCCGGCGGCUCGAGCCCGGGUAAGUGUAAAUGGUCUGCAUGCCGCCGGGCGCCAUGCCUGCAGGUCGACUCUAGAAAACAUG,binding signal,[12],0.79 log2 enrichment (interaction score)
GGCUAGAACUAGUGGAUCCCCCGGCGCCCGGCGGCUCGAGCCCGGGUAAGUGUAAAGAGUCUGCAUGCCGCCGGGCGCCAUGCCUGCAGGUCGACUCUAGAAAACAUG,binding signal,[13],2.92 log2 enrichment (interaction score)
GGCUAGAACUAGUGGAUCCCCCGGCGCCCGGCGGCUCGAGCCCGGGUAAGUGUGAAUAGUCUGCAUGCCGCCGGGCGCCAUGCCUGCAGGUCGACUCUAGAAAACAUG,binding signal,[5],2.01 log2 enrichment (interaction score)
same,binding signal,[14],2.01 log2 enrichment (interaction score)
same,binding signal,[15],2.28 log2 enrichment (interaction score)
GGCUAGAACUAGUGGAUCCCCCGGCGCCCGGCGGCUCGAGCCCGGGUAAGUGUAAAUCGUCUGCAUGCCGCCGGGCGCCAUGCCUGCAGGUCGACUCUAGAAAACAUG,binding signal,[12],5.68 log2 enrichment (interaction score)
GGCUAGAACUAGUGGAUCCCCCGGCGCCCGGCGGCUCGAGCCCGGGUAAGUGUUAAUAGUCUGCAUGCCGCCGGGCGCCAUGCCUGCAGGUCGACUCUAGAAAACAUG,binding signal,[16],4.75 log2 enrichment (interaction score)
same,binding signal,[5],4.35 log2 enrichment (interaction score)
same,binding signal,[17],2.43 log2 enrichment (interaction score)
same,binding signal,[14],2.93 log2 enrichment (interaction score)
same,binding signal,[18],3.17 log2 enrichment (interaction score)
GGCUAGAACUAGUGGAUCCCCCGGCGCCCGGCGGCUCGAGCCCGGGUAAGUGUCAAUAGUCUGCAUGCCGCCGGGCGCCAUGCCUGCAGGUCGACUCUAGAAAACAUG,binding signal,[16],3.94 log2 enrichment (interaction score)
same,binding signal,[5],1.13 log2 enrichment (interaction score)
same,binding signal,[17],4.59 log2 enrichment (interaction score)
same,binding signal,[18],4.51 log2 enrichment (interaction score)
GGCUAGAACUAGUGGAUCCCCCGGCGCCCGGCGGCUCGAGCCCGGGUAAGUGUAAUUAGUCUGCAUGCCGCCGGGCGCCAUGCCUGCAGGUCGACUCUAGAAAACAUG,binding signal,[19],1.67 log2 enrichment (interaction score)
same,binding signal,[20],3.61 log2 enrichment (interaction score)
GGCUAGAACUAGUGGAUCCCCCGGCGCCCGGCGGCUCGAGCCCGGGUAAGUGUAAGUAGUCUGCAUGCCGCCGGGCGCCAUGCCUGCAGGUCGACUCUAGAAAACAUG,binding signal,[19],2.68 log2 enrichment (interaction score)
